Screening results as filed in PubChem BioAssay.
A selection: hits, their analogues and other compounds. The true share with any hit is near 18%.
VP16 counter: counter-screen for ROR gamma inhibitors: Gal4-VP16 reporter; Drosophila S2 Gal4-VP16 UAS-luciferase, luminescence, 20 h; Potency, µM (top dose mostly 53.6 µM), for the others: at the top dose activity, negative = inhibition, most hits filed as inhibitors; actives 3.5% (n = 310,000);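 note: Gal4-VP16 expression switched on by copper sulfate through the metallothionein promoter; potency is the fitted concentration of half-maximal effect; nearly all actives have a fitted effect of over 50% in size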
IL1B secr inh: inflammasome signaling inhibition, IL-1 beta readout | THP-1 LPS/ATP IL-1B secretion, AlphaLISA, 16 h; stronger effect = lower value | activity change, % at 57.5 µM | actives 4.7% (n = 360,000) | AID 743279; in the data active = activity change below about -50%; inconclusive = mostly about -30% to -49%
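THP-1 cells pretreated 1 hr with compounds (up to 57.5 uM final), then stimulated with LPS (250 ng/mL final) plus ATP (1.25 mM final); secreted IL-1B measured by AlphaLISA after 16 hr, decreased signal indicating inhibition.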
DT40 TDP1 CPT: growth inhibition of DT40 Tdp1-/-;hTDP1 cells with camptothecin (screen for TDP1 inhibitors); chicken DT40 Tdp1-/-;hTDP1 cells + 20 nM CPT, ATP luminescence, 48 h; Potency, µM (highest dose often 46.2 µM), for inactives: at the highest dose activity change, negative = growth inhibition, hits mostly inhibitors; actives 12% (n = 420,000); AID 686979; note: potency is the fitted concentration of half-maximal effect; nearly all actives have a fitted effect of over 55% in size
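Chicken DT40 Tdp1-/- cells stably complemented with human TDP1 were seeded at 400 cells/well in medium containing 20 nM camptothecin, exposed to pin-transferred compounds, and grown at 37 °C for at least 48 hr. Viability was read as ATP luminescence.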
LDHA block: LDHA (human) enzyme inhibition. P00338. purified LDHA, NADH/diaphorase-resazurin fluorescence; stronger effect = lower value. activity change, % (values are at about 110 or 230 µM). actives 0.15% (n = 480,000); in the data active = activity change below about -30%; inconclusive = mostly about -25% to -30%;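 note: plate controls were DMSO wells for no effect and wells without enzyme for full effect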
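Resorufin fluorescence (ex540/em590), read at 0 and 20 min after diaphorase/resazurin addition, reports the NADH left after a 5 min room-temperature reaction of 2 nM human LDH5 with 0.06 mM NADH and 0.2 mM pyruvate.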
TDP1 cell noCPT: qHTS for Inhibitors of human tyrosyl-DNA phosphodiesterase 1 (TDP1): qHTS in cells in absence of CPT; DT40 Tdp1-/- hTDP1 cells, no CPT, ATP luminescence, 48 h; Potency, µM (doses to about 46.2 µM), without a hit: at the highest dose activity change, negative = growth inhibition, most hits filed as inhibitors; actives 15% (n = 420,000); AID 686978, 2013; note: potency is the fitted concentration of half-maximal effect; nearly all actives have a fitted effect of over 55% in size
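Compound effects on proliferation are scored in DT40 Tdp1-/-;hTDP1 cells in the absence of CPT. ATP levels (CellTiter-Glo luminescence) are recorded after a ≥48 hr, 37 °C incubation.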
RORg inh: ROR gamma (mouse) transcription inhibition; Potency, µM (doses to about 53.6 µM), without a hit: at the top dose activity change, negative = inhibition, most hits filed as inhibitors; P51450; actives 5.4% (n = 310,000); AID 2551; Drosophila S2 Gal4-RORgamma UAS-luciferase reporter, 20 h; note: potency is the fitted concentration of half-maximal effect; nearly all actives have a fitted effect of over 60% in size
Target sequence (P51450 whole entry, looked up, the tested form may be a part): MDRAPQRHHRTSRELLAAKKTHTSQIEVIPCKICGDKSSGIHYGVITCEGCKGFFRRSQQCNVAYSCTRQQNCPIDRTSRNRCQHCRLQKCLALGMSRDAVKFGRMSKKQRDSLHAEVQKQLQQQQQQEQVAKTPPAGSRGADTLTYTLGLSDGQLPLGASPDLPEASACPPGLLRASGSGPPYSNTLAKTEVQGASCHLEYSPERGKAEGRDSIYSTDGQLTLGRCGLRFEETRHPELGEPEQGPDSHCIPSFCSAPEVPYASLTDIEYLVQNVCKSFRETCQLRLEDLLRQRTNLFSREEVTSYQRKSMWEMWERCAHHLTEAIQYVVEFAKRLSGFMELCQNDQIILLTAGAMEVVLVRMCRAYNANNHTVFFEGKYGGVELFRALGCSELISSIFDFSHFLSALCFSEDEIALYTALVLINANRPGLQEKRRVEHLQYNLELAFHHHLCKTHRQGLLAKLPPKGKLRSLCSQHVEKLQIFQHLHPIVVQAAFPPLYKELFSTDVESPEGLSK
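Drosophila Schneider cells stably carrying a metallothionein-driven Gal4 DBD–ROR gamma fusion and a UAS-Photinus luciferase reporter were exposed to compound for 1 hr, then induced with copper sulfate (700 uM final) for 20 hr at ambient temperature before luminescence reading.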
An asterisk follows results filed as active; ? = inconclusive; nt = no result shown. Unless noted, calls come from the whole dose curve; as a rule, active = well fitted curve in the direction sought with a large enough effect; inconclusive = small, poorly fitted or top-dose-only effect, or another doubt; inactive = no such curve, though single readings can be large; an effect the other way counts as inactive or inconclusive. Unless noted, % is set by controls: 0 for no effect and ±100 for the full control effect.

SMILES	VP16 counter	IL1B secr inh	DT40 TDP1 CPT	LDHA block	TDP1 cell noCPT	RORg inh
COc1ccc(CC(=O)Nc2cccc3ccc(C)nc23)cc1	nt	nt	nt	10	nt	nt
CC(Sc1nc(Cl)nc2nc[nH]c12)C(=O)N1CCN(c2ccccc2)CC1 (stereo unspecified)	nt	nt	nt	3	nt	nt
Cc1ccccc1OCC(=O)Nc1ccc(N2CCN(C)CC2)c(Cl)c1	-4%	?	?	-2	15µM*	-23%
CC(C)c1ccc(C(NC(=O)c2n[nH]c(=O)c3ccccc23)C(C)C)cc1 (stereo unspecified)	nt	nt	nt	-1	nt	nt
COCCn1c(SCC(=O)c2ccc3c(c2)OCCO3)nnc1-c1ccc(Cl)cc1	nt	nt	nt	4	nt	nt
C#CCNC(=O)C[C@@H]1C[C@@]2(C(=O)OC)CC(C)(C)CC=C2N(Cc2cccc3ccccc23)C1=O	nt	16	16µM*	7	18µM*	nt
COC(=O)c1sc(=S)n(-c2ccc(C(C)C)cc2)c1N	nt	nt	nt	5	nt	nt
O=C(c1sccc1-c1ccccc1)N1CCN(S(=O)(=O)c2ccccc2)CC1	10%	6	?	-1	23µM*	-29%
CCNc1ncc2nc(-c3ccccc3)c(=O)n(CCc3ccccc3)c2n1	6%	nt	2%	nt	-12%	6%
Cc1ccccc1OCC(=O)Nc1cccc(C(=O)O)c1	6.3µM*	26	5%	-15	5%	2.5µM*
O=C(CSc1nc2ccccc2c(=O)n1CCCN1CCOCC1)Nc1ccccc1OC(F)F	nt	-24	18µM*	-8	21µM*	nt
Cn1c(=O)[nH]c(=O)c2c1nc(N1CCN(c3ccccc3)CC1)n2CCSc1ncccn1	0%	-7	?	5	10µM*	?
COc1cccc(CNC(=O)c2cccc(N3CCCN(Cc4ccc(C)cc4)C3=O)c2)c1	nt	nt	nt	14	nt	nt
Fc1ccc2[nH]c3c(NCc4ccco4)ncnc3c2c1	nt	nt	7.1µM*	-21	8.9µM*	nt
CCOc1ccc(C(C)NC(=O)Cc2ccccc2F)cc1OCC (stereo unspecified)	7%	-1	2%	-5	-10%	46%
O=C(c1nc(-c2cccnc2)no1)N1CCN(c2ccc(F)cc2)CC1	nt	nt	nt	-33*	nt	nt
CS(=O)(=O)c1ccc(C(=O)Nc2cccc(-c3nc4ccccc4[nH]3)c2)cc1	2%	-19	?	-5	26µM*	25%
COc1ccccc1N1CCN(C(C(=O)O)c2c[nH]c3cc(OCc4ccccc4)ccc23)CC1 (stereo unspecified)	nt	nt	nt	0	nt	nt
CCC(c1nnnn1-c1ccc2c(c1)OCCO2)N1CCN(C/C=C/c2ccccc2)CC1 (stereo unspecified)	nt	-3	?	-8	13µM*	nt
Cc1oc(-c2nc(C#N)c(NCc3cccnc3)o2)cc1S(=O)(=O)N1CCCC1	nt	nt	nt	10	nt	nt
CN(Cc1c(C(=O)N(C)Cc2ccccc2)nc2ccccn12)CC1Cc2ccccc2O1 (stereo unspecified)	8%	1	18µM*	1	15µM*	30%
O=C1c2oc3ccccc3c(=O)c2C(c2cccc(Br)c2)N1c1ccccn1 (stereo unspecified)	nt	nt	?	-6	16µM*	nt
Cc1ccc(OCC(=O)N/N=C/c2cccc3cccnc23)cc1	?	99	23µM*	-3	26µM*	16µM*
